From PubChem BioAssay (NCATS)
“And” between values parts separate entries of the source, which are not always exact repeats. Identical values can stand only once. Records with an inconclusive call do not appear. The source made the active and inactive calls. Unless noted, calls come from the whole dose curve; as a rule, active = well fitted inhibition curve with a large enough effect; inconclusive = small, poorly fitted or top-dose-only effect; inactive = flat fitted curve, though single readings scatter.

Assays:
[1] = Drug repurposing screens with cells derived from glioblastoma tumor samples (AID 1345199); conditions: GBM patient neurospheres viability, ATP luminescence, 48 h; note: nearly all actives have a fitted effect of over 40% in size; note: potency is the fitted concentration of half-maximal effect; for activity, negative = cell killing: % is set by controls: 0 for no effect and ±100 for the full control effect
How it was run: (§1)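 Four patient lines of CD133+ GBM neurospheres were screened at several concentrations; hits were retested in those lines plus three slower-growing GBM lines, using 48-hour treatment and ATP-based viability.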

astro = control astrocytes; assay: as above; conditions: viability, ATP luminescence, 48 h; series mostly up to 45.9 µM
How it was run: as §1

[2] = target: Nuclear receptor subfamily 1 group I member 2 (Rattus norvegicus) (UniProt Q9R1A7); assay: qHTS assay for small molecule activators of the rat pregnane X receptor (rPXR) signaling pathway (AID 651751; call rule not given here; note: 0% is about no effect); conditions: rPXR reporter cells, luciferase (One-Glo), 24 h
Sequence of Nuclear receptor subfamily 1 group I member 2 (Rattus norvegicus) (Q9R1A7 whole entry, looked up): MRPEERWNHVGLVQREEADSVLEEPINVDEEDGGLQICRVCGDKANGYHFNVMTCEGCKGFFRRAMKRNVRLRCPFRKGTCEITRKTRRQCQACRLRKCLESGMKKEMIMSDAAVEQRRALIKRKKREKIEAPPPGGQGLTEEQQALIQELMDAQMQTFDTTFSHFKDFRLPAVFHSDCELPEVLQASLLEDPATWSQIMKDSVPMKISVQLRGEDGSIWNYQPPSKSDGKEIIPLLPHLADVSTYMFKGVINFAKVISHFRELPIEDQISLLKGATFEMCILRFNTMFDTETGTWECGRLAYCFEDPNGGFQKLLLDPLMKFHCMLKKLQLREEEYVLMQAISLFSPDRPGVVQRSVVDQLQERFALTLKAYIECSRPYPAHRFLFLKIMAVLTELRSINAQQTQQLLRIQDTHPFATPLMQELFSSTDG

[3] = qHTS assay for small molecule activators of the human pregnane X receptor (PXR) signaling pathway (AID 720659; call rule not given here; note: 0% is about no effect); conditions: DPX-2 HepG2 CYP3A4-luciferase, 24 h; series mostly up to 92.3 µM
[4] = at 45.9 µM (top of the series), tumour line B
[5] = at 45.9 µM (top of the series), tumour line D
[6] = at 46 µM (top of the series), tumour line A
[7] = at 46.1 µM (top of the series), tumour line C
[8] = at 20 µM (top of the series), tumour line C
[9] = at 21.2 µM (top of the series), tumour line B
[10] = at 21.2 µM (top of the series), tumour line D
[11] = at 21.3 µM (top of the series), tumour line A

CCCCC(=O)N(Cc1ccc(-c2ccccc2-c2nn[nH]n2)cc1)[C@@H](C(=O)O)C(C)C
inactive: activity, negative = cell killing [1, 4] 2.85% | activity, negative = cell killing [1, 5] -14.3% | activity, negative = cell killing [1, 6] -22.5% | activity, negative = cell killing [1, 7] 9.38% | Potency (astro)

CCOC(=O)O[C@]1(C(=O)COC(=O)CC)CC[C@H]2[C@@H]3CCC4=CC(=O)C=C[C@]4(C)[C@H]3[C@@H](O)C[C@@]21C
inactive: activity, negative = cell killing [1, 8] 2.55% | activity, negative = cell killing [1, 9] -5.02% | activity, negative = cell killing [1, 10] -9.53% | activity, negative = cell killing [1, 11] -19.6%

CN(C)CC/C=C1/c2ccccc2CSc2ccccc21
active: Potency ([1]; tumour line A) 12.6 µM | Potency ([1]; tumour line D) 12.6 µM
inactive: activity, negative = cell killing [1, 8] -1.3% | activity, negative = cell killing [1, 9] -26.2%

CCCCCCCCCCCCCCCC(=O)OCC(COC(=O)CCCCCCCCCCCCCCC)OC(=O)CCCCCCCCCCCCCCC
inactive: activity, negative = cell killing [1, 4] -15.6% | activity, negative = cell killing [1, 5] -3.31% | activity, negative = cell killing [1, 6] -22.2% | activity, negative = cell killing [1, 7] -9%

CC(C)NCC1CCc2cc(CO)c([N+](=O)[O-])cc2N1 (stereo unspecified)
inactive: activity, negative = cell killing [1, 8] -4.59% | activity, negative = cell killing [1, 9] -15% | activity, negative = cell killing [1, 10] -4.44%

N[C@H](C(=O)O)[C@@H]1CC(Cl)=NO1
active: Potency ([1]; tumour line C) 6.51 µM
inactive: activity, negative = cell killing [1, 5] -29.2% | activity, negative = cell killing [1, 6] -38.5%

CC(=O)Oc1cc(C)c(OC(C)=O)c2ccccc12
inactive: activity, negative = cell killing [1, 4] -16.5% | activity, negative = cell killing [1, 7] 0.711%

CC1(C)S[C@@H]2[C@H](NC(=O)C(N)c3ccccc3)C(=O)N2[C@H]1C(=O)OC1OC(=O)c2ccccc21 (stereo partly specified)
inactive: activity, negative = cell killing [1, 8] -5.29% | activity, negative = cell killing [1, 9] -22.1% | activity, negative = cell killing [1, 10] -10.3%

CCC(=O)O[C@@H]1CC(=O)O[C@H](C)C/C=C/C=C/[C@H](O)[C@H](C)C[C@H](CC=O)[C@H](O[C@@H]2O[C@H](C)[C@@H](O[C@H]3C[C@@](C)(O)[C@@H](OC(=O)CC)[C@H](C)O3)[C@H](N(C)C)[C@H]2O)[C@H]1OC
inactive: activity, negative = cell killing [1, 8] 18.5% | activity, negative = cell killing [1, 9] -16.2% | activity, negative = cell killing [1, 10] -1.85% | activity, negative = cell killing [1, 11] -24.3%

C[C@H](CCC(=O)O)[C@H]1CC[C@H]2[C@@H]3[C@H](O)C[C@@H]4C[C@H](O)CC[C@]4(C)[C@H]3CC[C@]12C
inactive: activity, negative = cell killing [1, 8] 0.416% | activity, negative = cell killing [1, 9] 1.96% | activity, negative = cell killing [1, 10] 6.12% | activity, negative = cell killing [1, 11] -15.4% | Potency (astro)

CC(NNC(=O)c1ccccc1)c1ccccc1 (stereo unspecified)
inactive: activity, negative = cell killing [1, 4] -15.6% | activity, negative = cell killing [1, 5] -19.2% | activity, negative = cell killing [1, 7] -40.2% | Potency (astro)

CC1(C)S[C@@H]2[C@H](NC(=O)C(C(=O)O)c3ccsc3)C(=O)N2[C@H]1C(=O)O (stereo partly specified)
inactive: activity, negative = cell killing [1, 4] 5.71% | activity, negative = cell killing [1, 5] -0.709% | activity, negative = cell killing [1, 6] 0.915% | activity, negative = cell killing [1, 7] -15.8% | Potency (astro)

O=C(O)c1cc(O)c2c(c1)[O][Bi][O]2
inactive: activity, negative = cell killing [1, 4] -11.9% | activity, negative = cell killing [1, 5] -5.77% | activity, negative = cell killing [1, 6] -19.4% | activity, negative = cell killing [1, 7] 3.44% | Potency (astro)

COC(F)(F)C(Cl)Cl
inactive: activity, negative = cell killing [1, 4] -7.55% | activity, negative = cell killing [1, 5] -1.1% | activity, negative = cell killing [1, 6] -22% | Potency (astro)

COC(=O)C1=C(C#N)NC(C)=C(C(=O)OC(C)C)C1c1cccc([N+](=O)[O-])c1 (stereo unspecified)
inactive: activity, negative = cell killing [1, 4] -5.18% | activity, negative = cell killing [1, 5] -25.1% | Potency (astro)
active: Potency ([1]; tumour line A) 14.1 µM

O=C(COc1ccc(Cl)cc1)OCCNC12CC3CC(CC(C3)C1)C2
inactive: activity, negative = cell killing [1, 4] -5.61% | activity, negative = cell killing [1, 5] -18.7% | activity, negative = cell killing [1, 7] -2.27% | Potency (astro)

C[C@]12CCC(=O)C=C1CC[C@@H]1[C@@H]2[C@@H](O)C[C@@]2(C)[C@H]1CC[C@]2(O)C(=O)COP(=O)(O)O
inactive: activity, negative = cell killing [1, 4] -5.72% | activity, negative = cell killing [1, 5] -20.1% | activity, negative = cell killing [1, 6] -14% | activity, negative = cell killing [1, 7] -20.1% | Potency (astro)

IC(I)I
inactive: activity, negative = cell killing [1, 4] -9.98% | activity, negative = cell killing [1, 5] -13.1% | activity, negative = cell killing [1, 6] -9.65% | activity, negative = cell killing [1, 7] 2.5% | Potency (astro) | max response [2] 0.127% and 1.54% | outcome [3]

CC1(C)S[C@@H]2[C@H](NC(=O)[C@@H](NC(=O)N3CCNC3=O)c3ccccc3)C(=O)N2[C@H]1C(=O)O
inactive: activity, negative = cell killing [1, 8] -8.8% | activity, negative = cell killing [1, 9] -3.93% | activity, negative = cell killing [1, 10] -6.96% | activity, negative = cell killing [1, 11] -17.7% | Potency (astro)

Nc1ccn([C@H]2CS[C@@H](CO)O2)c(=O)n1
inactive: activity, negative = cell killing [1, 4] -4.08% | activity, negative = cell killing [1, 5] 8.01% | activity, negative = cell killing [1, 6] -14.1% | activity, negative = cell killing [1, 7] 0.221% | Potency (astro) | outcome [3]

O=C(O)CN(CCN(CC(=O)O)CC(=O)O)CC(=O)O
inactive: activity, negative = cell killing [1, 4] -9.39% | activity, negative = cell killing [1, 5] -15% | activity, negative = cell killing [1, 6] -14.7% | activity, negative = cell killing [1, 7] -16.4% | max response [2] 0.191% and 7.12%
